Screening data as filed in PubChem.
This is a sample that favours compounds with a hit; in the whole collection about 8.1% have one here.
KB-3-1 tox: kills parental KB-3-1 adenocarcinoma cells | KB-3-1 viability, CellTiter-Glo ATP luminescence, 72 h | Potency, µM (series often up to 46.1 µM), usual class: cytotoxic | hit rate 1.4% among 400,000; note: % is set by controls: 0 for no effect and ±100 for the full control effect; nearly all actives have a fitted effect of over 60% in size
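Parental KB-3-1 adenocarcinoma cells in phenol-red-free DMEM with 10% FBS were pin-treated with compounds at several concentrations, incubated 72 h at 37 °C, and viability read by CellTiter-Glo luminescence; concentration-effect curves were fitted after normalization.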
SW480 rerep: inducers of DNA re-replication in SW480 colon cancer cells. SW480 DNA re-replication, Hoechst DNA content imaging, 48 h. Potency, µM (titrated, usually from 46.1 µM), for the others: top-dose re-replication activation, most hits filed as activators. hit rate 1.8% among 340,000; note: % of control where 0% means no effect; nearly all actives have a fitted effect of over 55% in size
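Image-based read-out: total Hoechst fluorescence of nuclei (405 nm excitation, 500-530 nm emission), with hits raising the fraction of high-intensity nuclei. SW480 colon cells incubated 48 hr with compounds at 37 C.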
ELG1 DNA repair: blocks ELG1-dependent DNA repair in HEK293T cells. HEK293T ELG1-luciferase reporter, luminescence, 16 h; DNA damage induced by 5-fluorouridine. Potency, µM (top dose mostly 46.1 µM), without a hit: top-dose activity change, negative = inhibition, actives largely listed as inhibitors. hit rate 2.3% among 330,000; note: % is set by controls: 0 for no effect and ±100 for the full control effect; nearly all actives have a fitted effect of over 55% in size
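Step one: seed 2,000 cells per well. Step two: pin-transfer compound or DMSO alongside 5-fluorouridine. Step three: incubate 16 hr, 37 °C, 5% CO2. Step four: add ONE-Glo, wait 30 min, read luminescence.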
KB-V1 MDR tox: KB-V1 MDR subline cytotoxicity; KB-V1 MDR cells viability, CellTiter-Glo, 72 h; Potency, µM (top dose mostly 46.1 µM), most hits filed as cytotoxic; hit rate 3.4% among 400,000; note: % is set by controls: 0 for no effect and ±100 for the full control effect; nearly all actives have a fitted effect of over 60% in size
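qHTS viability screen in drug-selected KB-V1 MDR cells: 72 h compound treatment at 37 degrees C, ATP luminescence end point.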
MCF10A rerep: induces DNA re-replication in MCF 10a normal breast cells | MCF 10A DNA re-replication, Hoechst nuclear intensity, 48 h | Potency, µM (top dose mostly 46.1 µM), without a hit: at the top dose activity, positive = re-replication, hits mostly activators | hit rate 2.9% among 350,000 | AID 624296; note: % of control where 0% means no effect; nearly all actives have a fitted effect of over 50% in size
Numbers without * were called inactive; i = inactive; ? = inconclusive; . = no result shown; [ ] = dose if it differs, or a comment. Calls come from the whole dose curve; as a rule, active = well fitted curve in the direction sought with a large enough effect; inconclusive = small, poorly fitted or top-dose-only effect, or another doubt; inactive = no such curve, though single readings can be large; an effect the other way counts as inactive or inconclusive. Potency is the fitted concentration of half-maximal effect.

SMILES	KB-3-1 tox	SW480 rerep	ELG1 DNA repair	KB-V1 MDR tox	MCF10A rerep
CCN(Cc1ccc2c(c1)OCCO2)C(=O)CSc1nc(C)nc2sc(C)c(C)c12	i	-28.8%	13µM*	i	?
CN(C)c1ccc(CN(C(=O)C2COc3ccccc3O2)C2CCS(=O)(=O)C2)cc1 (stereo unspecified)	i	17.1%	-1.8%	18.4µM*	?
Cc1cc(/C=N/NC(=O)Cn2c3ccccc3c(=O)c3ccccc32)c(C)n1-c1ccc(Cl)cc1	?	15.9%	-10.3%	i	11.6µM*
Cc1ccc(NC(=O)CSc2nnc(Cc3csc(C)n3)o2)c(C)c1	i	-0.6%	7.9%	i	10.2%
CCCc1c(-c2cccc(Cl)c2)ncn1CCc1ccccc1OC	?	.	.	14.6µM*	.
O=C(OCCN1C(=O)c2ccccc2C1=O)c1cc(S(=O)(=O)N2CCOCC2)ccc1Cl	i	2.3%	-9.0%	i	6.9%
CCC(C)OC(=O)C[N+](C)(C)CCOC1CC2CCC1(C)C2(C)C (stereo unspecified)	20.6µM*	-12.9%	?	i	?
CCOc1ccc(N(CC(=O)Nc2ccc(C)c(F)c2)C2=NC3CS(=O)(=O)CC3S2)cc1 (stereo unspecified)	i	28.6%	3.8%	i	?
Cc1cc2[nH]c3ccccc3c2c(C)n1	?	8.7%	-6.1%	16.4µM*	?
Cc1cc(C(=O)COC(=O)c2ccc(Cl)c(S(N)(=O)=O)c2)c(C)n1CC1CCCO1 (stereo unspecified)	i	-1.8%	?	i	0.1%
CCOc1cccc2sc(N(CCN(CC)CC)C(=O)c3ccc(S(=O)(=O)N4CCCC4)cc3)nc12	i	-6.4%	-9.5%	i	3.1%
N#CCc1ccc(NC(=O)Nc2cccc(Cl)c2)cc1	?	2.1%	6.9%	14.6µM*	21.9%
CCCc1nnc(NC(=O)c2nc(S(=O)(=O)Cc3cccc(C)c3)ncc2Cl)s1	i	?	?	i	?
Cc1ccc(NC2=CC(=O)CC(C)(C)C2)cc1C	i	-0.3%	8.4%	16.4µM*	2.4%
O=C(Cn1cnc2c(NCc3ccccc3)ncnc21)NCc1ccccc1	2.91µM*	11.6µM*	?	7.31µM*	9.2µM*
Oc1ccc(C[C@H]2CNC(=S)N2CC2CCCN2C[C@H](Cc2ccc(O)cc2)N2C[C@H](Cc3ccc(O)cc3)N(CC3CCCCCC3)C2=S)cc1 (stereo partly specified)	20.6µM*	?	.	?	10.3µM*
O=[N+]([O-])c1cc(-c2n(-c3ccccn3)c3ccccc3[n+]2-c2ccccn2)ccc1Cl	i	-2.1%	18.3µM*	?	-35.1%
CCCCc1ccc(NC(=O)CSc2nc(=O)n(CCN(C)C)c3c2CCC3)cc1	?	?	10.0%	i	?
COc1ccc(-c2c(S(=O)(=O)c3ccccc3)cnn2-c2ccccc2)cc1	?	1.7%	-6.4%	23.1µM*	-183.7%[0.0737 µM]
COC(=O)C1(C(F)(F)F)N=C(C(F)(F)F)Nc2ccc(Cl)cc21 (stereo unspecified)	i	-0.4%	1.4%	i	-34.8%
O=C(Nc1ccc(CN2CCOCC2)cc1)c1ccc(-c2cccc([N+](=O)[O-])c2)o1	?	16.7%	13µM*	?	2.2%
O=C1CCc2cc(Cl)c(S(=O)(=O)Nc3ccc(Cl)c(Cl)c3)cc2N1	i	.	.	i	.
CCOC(=O)C1=C(C)N(Cc2ccccc2)C(=O)NC1c1ccccc1OS(=O)(=O)c1ccccc1[N+](=O)[O-] (stereo unspecified)	?	?	.	7.31µM*	13.4%
CCOc1cc(C2c3c(oc4cc(C)c(Cl)cc4c3=O)C(=O)N2Cc2ccco2)ccc1O (stereo unspecified)	?	5.4%	?	1.84µM*	?
CC(C)c1ccc(S(=O)(=O)c2nnn3c2nc(N2CCCCC2)c2ccccc23)cc1	i	-2.9%	7.0%	i	-0.2%
SMILES	KB-3-1 tox	SW480 rerep	ELG1 DNA repair	KB-V1 MDR tox	MCF10A rerep
FC(F)(F)c1cccc(CN2CCN(c3ncccn3)CC2)c1	i	-22.0%	.	i	-3.6%
CC(C)n1cc(CN2CCCC(C(=O)Nc3cccc(-c4cc5ccccc5[nH]4)c3)C2)cn1 (stereo unspecified)	?	?	?	?	16.4µM*
O=[N+]([O-])c1cccc(-c2ccc(C(=S)N3CCOCC3)o2)c1	?	-9.0%	?	?	-7.8%
COc1ccccc1NC(=O)COc1ccc(C(=O)NCc2ccccc2)cc1OC	?	3.0%	25.9µM*	i	25.1%
Cc1onc(-c2ccccc2)c1C(=O)OCCOc1cccc(Cl)c1	?	6.51µM*	-15.4%	i	20.6µM*
CCN(CC)c1nc(Nc2ccccc2)nc(Oc2ccc(=O)[nH]n2)n1	i	-4.5%	?	i	18.2%
CC1(C)CC(N2CCOCC2)=CC(=S)N1	i	.	.	i	.
CCC(NC(=O)c1ccccc1O)c1ccccc1 (stereo unspecified)	i	-1.5%	-10.4%	16.4µM*	-1.6%
Cc1ccc(S(=O)(=O)N2CCOCC2)cc1C(=O)O	i	-11.8%	5.4%	i	2.0%
CCOC(=O)CSc1nc2c(sc(=S)n2Cc2ccco2)c(=O)n1-c1ccccc1	i	-4.9%	-17.7%	i	12.3%
CCO[C@@H]1OC(C(=O)NCc2ccccc2)=C[C@H](c2ccc(C(F)(F)F)cc2)[C@H]1CCCO	i	?	?	i	2.91µM*
COc1ccc(Nc2nc(-c3ccccc3)nc3ccccc23)c(OC)c1	i	?	?	i	?
COc1ccc(-c2csc(NC(=O)CSCC(=O)Nc3cc(C)on3)n2)cc1	i	-9.1%	2.9%	?	4.0%
CCCOC(=O)c1ccc(-c2c(C)noc2-c2ccc(OC)cc2O)o1	i	-8.9%	20.6µM*	i	?
CCCCn1nnnc1C1(C)CCC(=O)N1CCOc1ccccc1 (stereo unspecified)	i	.	.	?	.
CN(C)c1oc(-c2ccccc2Cl)nc1P(=O)(c1ccccc1)c1ccccc1	?	?	?	7.31µM*	18.4µM*
Cc1nc2c(-c3ccc(Cl)cc3)cnn2c2c1CCC2	i	1.8%	?	i	20.6µM*
COCCN1Cc2cc3cc(C)ccc3nc2SC1=Nc1cccc(OC)c1	i	68.0%	?	i	?
O=C(Cc1cc2ccccc2o1)NCc1ccc(F)cc1	i	?	-26.7%	?	11.6µM*
CSc1ccc(CNC(=O)C2CCN(c3nc4ccccc4nc3C(F)(F)F)CC2)cc1	i	.	.	i	.
C=CC[C@H](CC(=O)NCCO)C(=O)NC[C@@H](OC(=O)[C@@H](CC=C)Cc1ccc(F)cc1)c1ccccc1	i	0.0%	-8.9%	i	19.2%
COC(=O)c1sc(-c2ccc(C(C)(C)C)cc2)cc1NC(=O)CSCC(=O)O	i	-17.9%	9.5%	?	14.6µM*
O=C(N/N=C/c1ccc([N+](=O)[O-])o1)c1ccccc1-n1cccc1	?	2µM*	-45.7%	?	23.1µM*
